A short description of test [1]: NCI Yeast Anticancer Drug Screen. Data for the rad50 strain (AID 155).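 Also: 0% = growth of vehicle-only cultures of the same strain.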 The settings on record: S. cerevisiae rad50 strain growth inhibition, stronger effect = higher value. In short, it runs like this: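 Genetically altered yeast (DNA repair pathway); compound treatment; growth inhibition vs vehicle ctrl.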
Test [2] in a line: NCI Yeast Anticancer Drug Screen. Data for the mec2-1 strain (AID 157). The settings on record: S. cerevisiae mec2-1 strain, stronger effect = higher value. The method, boiled down: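 Yeast mec2-1 mutant treated with compound. Readout: growth inhibition vs vehicle controls.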
Test [3] in a line: NCI Yeast Anticancer Drug Screen. Data for the sgs1 mgt1 strain (AID 161).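 Also: 0% = growth of cultures given vehicle only.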 The settings on record: S. cerevisiae sgs1 mgt1 strain, stronger effect = higher value. The method, boiled down:
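Inhibition of yeast growth, normalised to vehicle-treated controls, is reported for a strain bearing genetic alterations in DNA damage repair.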

A short description of test [4]: NCI Yeast Anticancer Drug Screen. Data for the cln2 rad14 strain (AID 165).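 Also: 0% = growth equal to vehicle treated cultures.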 The following applies: S. cerevisiae cln2 rad14 strain, stronger effect = higher value. The method, boiled down: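 cln2 rad14 yeast strain; compound exposure; growth inhibition read vs vehicle controls.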
Test [5] in a line: NCI Yeast Anticancer Drug Screen. Data for the bub3 strain (AID 167). The following applies: S. cerevisiae bub3 mutant strain, stronger effect = higher value. In short, it runs like this:
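Yeast carrying a defined mutation is treated with each compound, and growth is compared with that of vehicle-exposed cells to give inhibition.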

Test [6] in a line: NCI Yeast Anticancer Drug Screen. Data for the mlh1 rad18 strain (AID 175). The settings on record: S. cerevisiae mlh1 rad18 strain growth inhibition, stronger effect = higher value. The method, boiled down: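 Yeast w/ defined DNA-repair lesions; compound exposure; growth vs vehicle controls → % inhibition.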
Where [7] appears, read: at 5.0 µM (retest, dose inferred, filed as 0.5).
Setting [8] is: at 50.0 µM (retest, dose inferred, filed as 5.0).

Growth inhibition data for nine compounds are collected here from PubChem BioAssay (NCI).

The panel holds about 79,000 compounds, 15% with a hit somewhere; the sample as a whole holds those more often. Values without a mark were called inactive. Calls of active or inactive are those of the source. Rule as the data show it: active = growth inhibition above about 70%; inactive = the rest.

As for `O=c1c2ccccc2sc2c([N+](=O)[O-])ccc(NCCNCCO)c12`, the growth inhibition is 57% in test [1] (setting [7]); 98% (active) in test [1] (setting [8]); 87.2% (active) in test [1] (at 50.0 µM); 35% in test [2] (setting [7]); 99% (active) in test [2] (setting [8]); 92.1% (active) in test [2] (at 50.0 µM). Further, the growth inhibition was 18% in test [3] (setting [7]); 98% (active) in test [3] (setting [8]); 86.7% (active) in test [3] (at 50.0 µM); 25% in test [4] (setting [7]); 98% (active) in test [4] (setting [8]); 87.2% (active) in test [4] (at 50.0 µM). Further, the growth inhibition in test [5] (setting [7]) is 21%; in test [5] (setting [8]), 99% (active); in test [5] (at 50.0 µM), 88.5% (active); in test [6] (setting [7]), 35%; in test [6] (setting [8]) it was 98% (active); in test [6] (at 50.0 µM) it was 83.3% (active).
Take `CCOC(=O)C1CC(C(=O)OCC)C(=O)C1=O` (configuration not stated): the growth inhibition in test [1] (setting [7]) was 45%; in test [1] (setting [8]) it was 96% (active); in test [1] (at 50.0 µM) it was 96.3% (active); in test [2] (setting [7]), 27%; in test [2] (setting [8]) it was 95% (active); in test [2] (at 50.0 µM) it was 91% (active). The growth inhibition in test [3] (setting [7]) is 54%; in test [3] (setting [8]), 96% (active); in test [3] (at 50.0 µM), 43.6%; in test [4] (setting [7]) it was 28%; in test [4] (setting [8]) it was 97% (active); in test [4] (at 50.0 µM) it was 34.2%. The growth inhibition in test [5] (setting [7]) is 44%; in test [5] (setting [8]), 97% (active); in test [5] (at 50.0 µM), 94% (active); in test [6] (setting [7]), 37%; in test [6] (setting [8]) it was 98% (active); in test [6] (at 50.0 µM), 47.9%.
In the case of `O=C(NNc1ccccc1)c1cccc([N+](=O)[O-])c1`, the growth inhibition in test [1] (setting [7]) was 23%; in test [1] (setting [8]), 98% (active); in test [1] (at 50.0 µM) it was 98.2% (active); in test [2] (setting [7]), 31%; in test [2] (setting [8]), 99% (active); in test [2] (at 50.0 µM), 98.5% (active). The growth inhibition in test [3] (setting [7]) was 39%; in test [3] (setting [8]), 99% (active); in test [3] (at 50.0 µM) it was 98.8% (active); in test [4] (setting [7]) it was 28%; in test [4] (setting [8]) it was 98% (active); in test [4] (at 50.0 µM), 93.7% (active). The growth inhibition is 29% in test [5] (setting [7]); 99% (active) in test [5] (setting [8]); 99.4% (active) in test [5] (at 50.0 µM); 29% in test [6] (setting [7]); 98% (active) in test [6] (setting [8]); 98.8% (active) in test [6] (at 50.0 µM).
Regarding `O=CC(=C\c1ccco1)/C(C=O)=C\c1ccco1`, the growth inhibition was 11% in test [1] (setting [7]); 25% in test [1] (setting [8]); 18.1% in test [1] (at 50.0 µM); 7% in test [2] (setting [7]); 44% in test [2] (setting [8]); 5.45% in test [2] (at 50.0 µM). Also, the growth inhibition in test [3] (setting [7]) is 11%; in test [3] (setting [8]), 63%; in test [3] (at 50.0 µM) it was 13%; in test [4] (setting [7]) it was 2%; in test [4] (setting [8]), 15%; in test [4] (at 50.0 µM) it was 33.9%. For the same compound, the growth inhibition in test [5] (setting [7]) is -6%; in test [5] (setting [8]), 33%; in test [5] (at 50.0 µM), -23.6%; in test [6] (setting [7]), 21%; in test [6] (setting [8]) it was 86% (active); in test [6] (at 50.0 µM), 71.9% (active).
As to `COc1ccc(-c2csc(C)n2)cc1OC`, the growth inhibition in test [1] (setting [7]) was 5%; in test [1] (setting [8]), 1%; in test [1] (at 50.0 µM) it was 21.4%; in test [2] (setting [7]), 2%; in test [2] (setting [8]), 4%; in test [2] (at 50.0 µM) it was 3.35%. For the same compound, the growth inhibition in test [3] (setting [7]) was 1%; in test [3] (setting [8]), 7%; in test [3] (at 50.0 µM), 16.1%; in test [4] (setting [7]), 3%; in test [4] (setting [8]) it was -3%; in test [4] (at 50.0 µM) it was 30.3%. Further, the growth inhibition is 0% in test [5] (setting [7]); 9% in test [5] (setting [8]); 0.25% in test [5] (at 50.0 µM); 2% in test [6] (setting [7]); 11% in test [6] (setting [8]); 8.5% in test [6] (at 50.0 µM).
For the compound `O=C(CN1CCCCC1)CC(O)(C(F)(F)F)C(F)(F)F`, the growth inhibition in test [1] (setting [7]) is 29%; in test [1] (setting [8]) it was 39%; in test [1] (at 50.0 µM) it was 5.85%; in test [2] (setting [7]), 20%; in test [2] (setting [8]), 33%; in test [2] (at 50.0 µM) it was 8.45%. The growth inhibition in test [3] (setting [7]) is 10%; in test [3] (setting [8]) it was 20%; in test [3] (at 50.0 µM), 6.25%; in test [4] (setting [7]), 2%; in test [4] (setting [8]) it was 50%; in test [4] (at 50.0 µM), 15.6%. Besides, the growth inhibition in test [5] (setting [7]) was 11%; in test [5] (setting [8]) it was 23%; in test [5] (at 50.0 µM), 7.5%; in test [6] (setting [7]), 31%; in test [6] (setting [8]), 34%; in test [6] (at 50.0 µM), 77.3% (active).
As to `COc1cc(F)ccn1`, the growth inhibition was 2% in test [1] (setting [7]); 0% in test [1] (setting [8]); -4.75% in test [1] (at 50.0 µM); 5% in test [2] (setting [7]); 4% in test [2] (setting [8]); -11.4% in test [2] (at 50.0 µM). Further, the growth inhibition in test [3] (setting [7]) is 2%; in test [3] (setting [8]) it was 2%; in test [3] (at 50.0 µM), -12.5%; in test [4] (setting [7]) it was 1%; in test [4] (setting [8]) it was 4%; in test [4] (at 50.0 µM), 12.8%. For the same compound, the growth inhibition in test [5] (setting [7]) is -2%; in test [5] (setting [8]), -4%; in test [5] (at 50.0 µM), 46%; in test [6] (setting [7]), -4%; in test [6] (setting [8]), -3%; in test [6] (at 50.0 µM), -18.2%.
Take `Cc1nc2c(nc1C)C(=O)C1=C(C2=O)C2C=CC1CC2`: the growth inhibition in test [1] (setting [7]) was 0%; in test [1] (setting [8]) it was 87% (active); in test [1] (at 50.0 µM), 89.8% (active); in test [2] (setting [7]), -2%; in test [2] (setting [8]), 90% (active); in test [2] (at 50.0 µM), 74.6% (active). In addition, the growth inhibition in test [3] (setting [7]) was 2%; in test [3] (setting [8]), 94% (active); in test [3] (at 50.0 µM) it was 94.7% (active); in test [4] (setting [7]), -3%; in test [4] (setting [8]), 68%; in test [4] (at 50.0 µM) it was 57%. The growth inhibition in test [5] (setting [7]) is 24%; in test [5] (setting [8]), 94% (active); in test [5] (at 50.0 µM), 93.5% (active); in test [6] (setting [7]), 2%; in test [6] (setting [8]), 93% (active); in test [6] (at 50.0 µM) it was 91.8% (active).
Take `C/C(=N/NC(=S)Nc1cccc(Cl)c1)c1ccccn1`: the growth inhibition in test [1] (setting [7]) is 78% (active); in test [1] (setting [8]) it was 97% (active); in test [1] (at 50.0 µM), 79% (active); in test [2] (setting [7]) it was 91% (active); in test [2] (setting [8]) it was 97% (active); in test [2] (at 50.0 µM), 86.7% (active). Also, the growth inhibition in test [3] (setting [7]) was 85% (active); in test [3] (setting [8]), 97% (active); in test [3] (at 50.0 µM), 87% (active); in test [4] (setting [7]) it was 81% (active); in test [4] (setting [8]) it was 96% (active); in test [4] (at 50.0 µM), 88.2% (active). Moreover, the growth inhibition is 82% (active) in test [5] (setting [7]); 96% (active) in test [5] (setting [8]); 90% (active) in test [5] (at 50.0 µM); 91% (active) in test [6] (setting [7]); 97% (active) in test [6] (setting [8]); 90.1% (active) in test [6] (at 50.0 µM).
